Active and inactive are the calls of the source. The calls were made as follows: active = hit-call score of the fitted dose curve at least 0.9, where 1 is the maximum; inactive = score below 0.9.

Sequence of Hypoxia-inducible factor 1-alpha (Homo sapiens) (Q16665 whole entry, looked up): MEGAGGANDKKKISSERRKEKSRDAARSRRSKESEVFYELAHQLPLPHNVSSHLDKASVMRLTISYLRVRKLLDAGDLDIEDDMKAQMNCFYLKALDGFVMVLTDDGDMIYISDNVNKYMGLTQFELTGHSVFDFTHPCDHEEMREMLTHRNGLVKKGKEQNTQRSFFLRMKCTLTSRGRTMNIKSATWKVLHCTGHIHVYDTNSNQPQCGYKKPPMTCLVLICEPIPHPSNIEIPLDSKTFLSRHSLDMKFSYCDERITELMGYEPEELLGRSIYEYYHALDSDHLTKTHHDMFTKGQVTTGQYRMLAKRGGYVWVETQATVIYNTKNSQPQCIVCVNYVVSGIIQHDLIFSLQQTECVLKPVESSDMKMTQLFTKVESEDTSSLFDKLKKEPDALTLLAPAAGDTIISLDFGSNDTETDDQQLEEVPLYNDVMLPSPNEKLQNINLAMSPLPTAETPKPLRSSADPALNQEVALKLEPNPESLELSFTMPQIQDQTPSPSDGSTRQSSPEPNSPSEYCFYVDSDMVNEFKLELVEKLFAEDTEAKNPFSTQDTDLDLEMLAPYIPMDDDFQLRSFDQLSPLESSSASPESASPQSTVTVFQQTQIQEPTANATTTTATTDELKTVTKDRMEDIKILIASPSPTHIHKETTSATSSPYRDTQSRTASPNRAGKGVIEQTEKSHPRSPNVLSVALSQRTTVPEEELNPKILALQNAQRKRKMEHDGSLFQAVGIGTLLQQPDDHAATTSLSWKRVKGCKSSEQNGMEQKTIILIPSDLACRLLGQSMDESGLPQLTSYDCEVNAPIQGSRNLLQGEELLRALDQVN

Read-out in one experiment: Hypoxia-inducible factor 1-alpha (Homo sapiens) (UniProt Q16665)
In words: LTEA_HepaRG_HIF1A: Life Technologies and Expression Analysis (LTEA) Assay for Hypoxia-inducible factor 1 (HIF1A) Trancription factor using HepaRG (AID 2283503).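 Also: HIF1A transcript by TaqMan qRT-PCR normalized to ACTB GAPDH and POLR2A.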 The settings on record: mRNA level, 48 h; actives raise or lower the signal. The procedure, abridged:
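Gain- or loss-of-signal HIF1A mRNA changes are fitted against a DMSO baseline. HepaRG cultures receive eight concentrations, highest 100 uM, for 48 h in serum-free induction medium with 0.5% DMSO.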
As to `O=C(Oc1ccccc1)c1cccc(C(=O)Oc2ccccc2)c1`, the call was inactive.

On to `CN(C)C(=O)NC1(c2ccccc2)CCN(CC[C@@]2(c3ccc(F)c(F)c3)CN(C(=O)c3ccccc3)CCO2)CC1`, for which the result was inactive.

For the compound `CC(C)c1cccc(C(C)C)c1NC(=O)NS(=O)(=O)c1cc(C(C)(C)O)co1`, the compound was called inactive.

Consider `O=C1c2c(O)cccc2Cc2cccc(O)c21`, for which the outcome was inactive.

Regarding `O=[Si]=O`, the outcome was inactive.

As for `CC(C)(C)c1ccccc1`, the result was inactive.

`Cc1ccc(C(C)(C)C)c(O)c1`: the call was inactive.

As for `c1ccc2occc2c1`, the result was inactive.

Regarding `COC(=O)CCC(=O)OC`, the compound was classed as inactive.

Turning to `CC(=O)CC(c1ccccc1)c1c(O)c2ccccc2oc1=O` (stereo not given), the result was inactive.

As to `CCc1cc(C2=C(C(=O)O)N(c3ccccc3C(F)(F)F)S(=O)(=O)c3ccccc32)cc2c1OCO2`, the compound was classed as inactive.

In the case of `CCCCc1nc2cccnc2n1Cc1ccc(-c2ccccc2-c2nnn[nH]2)cc1`, the compound was classed as inactive.

For `CCCCC(CC)CO` (stereo not given), the compound was classed as inactive.

With `CC1=C(C)S(=O)(=O)CCS1(=O)=O`, the AC50 is 77.1 µM (active).

On to `CCCCC(CC)COP(=O)(OCC(CC)CCCC)OCC(CC)CCCC` (stereo not given), for which the outcome was inactive.

`CC(COCC(C)OC(=O)c1ccccc1)OC(=O)c1ccccc1` (stereo not given): the call was inactive.

Turning to `CC1(C)C(=O)NC(=O)N1CO`, the compound was called inactive.

Regarding `CCCCCCC(CCCCCCCCCCC(=O)OCC(COC(C)=O)OC(C)=O)OC(C)=O` (stereo not given), the compound was called inactive.

Regarding `O=Cc1ccccc1C=O`, the call was inactive.

Read-out in a further experiment: 3-Hydroxy-3-Methylglutaryl-CoA Synthase 2 (HMGCS2), HMGCS2 (gene 3158)
In words: LTEA_HepaRG_HMGCS2: Life Technologies and Expression Analysis (LTEA) Assay for 3-Hydroxy-3-Methylglutaryl-CoA Synthase 2 (HMGCS2) using HepaRG (AID 2283504). The following applies: mRNA level, 48 h; actives raise or lower the signal. Summed up:
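Readout is HMGCS2 transcript by qRT-PCR, housekeeping-normalised (ACTB/GAPDH/POLR2A) and fitted bidirectionally against 0.5% DMSO. Differentiated HepaRG cells received chemicals 48 h, duplicate wells, eight half-log concentrations topping at 100 uM.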
Regarding `CC(C)OC(=O)C(C)(C)Oc1ccc(C(=O)c2ccc(Cl)cc2)cc1`, the AC50 was 4.29 µM (active).

Consider `OCC(CO)n1cnc(-c2ccc(F)cc2)c1-c1ccnc(Oc2ccccc2)n1`, for which the outcome was inactive.

As for `N[C@@H](Cc1c[nH]c2ccccc12)C(=O)O`, the outcome was inactive.

With `O=[Si]=O`, the compound was classed as inactive.

Consider `CC(C)(C)c1ccccc1`, for which the outcome was inactive.

With `Cc1ccc(C(C)(C)C)c(O)c1`, the call was inactive.

Regarding `CC(=O)CC(c1ccccc1)c1c(O)c2ccccc2oc1=O` (stereo not given), the compound was called inactive.

Consider `CCc1cc(C2=C(C(=O)O)N(c3ccccc3C(F)(F)F)S(=O)(=O)c3ccccc32)cc2c1OCO2`, for which the concentration at half-maximal activity (AC50) was 81.4 µM (active).

As for `CCCCc1nc2cccnc2n1Cc1ccc(-c2ccccc2-c2nnn[nH]2)cc1`, the compound was called inactive.

As for `CC(COCC(C)OC(=O)c1ccccc1)OC(=O)c1ccccc1` (stereo not given), the compound was classed as inactive.

With `CC1(C)C(=O)NC(=O)N1CO`, the call was inactive.

Values taken from PubChem BioAssay (EPA / NIEHS).
